According to PubChem BioAssay (NCATS):
Inconclusive results are not listed. Where a call stands in place of a potency, no number is given. Calls of active or inactive are those of the source. Calls come from the whole dose curve; as a rule, active = well fitted inhibition curve with a large enough effect; inconclusive = small, poorly fitted or top-dose-only effect; inactive = flat fitted curve, though single readings scatter.

Biological target: Calcium and integrin-binding protein 1 (Homo sapiens) (UniProt Q99828)
Sequence (Q99828 whole entry, looked up): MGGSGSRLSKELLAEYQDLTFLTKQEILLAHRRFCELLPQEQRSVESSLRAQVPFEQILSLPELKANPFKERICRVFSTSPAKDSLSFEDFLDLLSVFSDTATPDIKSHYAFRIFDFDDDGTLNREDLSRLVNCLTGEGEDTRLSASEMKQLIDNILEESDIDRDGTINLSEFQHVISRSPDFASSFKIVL
Assay: Primary qHTS for Identification of Calcium Integrin Binding Protein 1 (CIB1) Competitor (AID 1508620);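 note: GST tagged CIB1 binding a fluorescein labelled alphaIIb integrin peptide tracer; top concentration of the series differs between compounds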
Conditions: CIB1-GST / FITC-alphaIIb peptide fluorescence polarization; series mostly up to 114 µM
Outline: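 Fluorescence polarization competition: CIB1-GST (1 uM final) preincubated with compound 15 min at room temperature, then FITC-labeled alphaIIb peptide (100 nM final) added for another 15 min. Polarization read at Ex 480/Em 540.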

Structure (SMILES)	Potency
O=S(=O)(Nc1cccc2cccnc12)c1ccc(Br)s1	inactive
Cc1ccsc1CN(C)c1ncnc2ccc(-c3ccoc3)cc12	inactive
O=S(=O)(c1ccc2c(c1)OCCO2)N1CCN(S(=O)(=O)c2ccccn2)CC1	inactive
O=C(Nc1ccc2ccccc2c1)Nc1nnc(-c2ccncc2)s1	inactive
N#Cc1nc(Nc2cccc(C(F)(F)F)c2)nc(NC2CCCC2)n1	inactive
O=S(=O)(c1ccc2c(c1)OCCO2)N1CCN(S(=O)(=O)c2cccc[n+]2[O-])CC1	inactive
CC(=O)N1CCc2cc(-c3nc(NC(=O)Cc4ccc5c(c4)OCO5)sc3C)ccc21	inactive
Cc1ccc2oc(NC3=NC4(CCCC4)C4=C(CCCC4=O)N3)nc2c1	inactive
COc1cccc(S(=O)(=O)NC2CCN(C#N)C2)c1 (stereo not given)	inactive
Cc1cnc(-c2ccccc2C(C)C)nc1NCc1ccc(C2CCCNC2)cc1 (stereo not given)	inactive
CC(C)(C)OC(=O)N1CCN(c2ccc(NCc3ccc(-c4ccc(C#N)cc4)o3)nc2)CC1	inactive
Clc1ccccc1CSc1nc2ncc(Br)cc2[nH]1	inactive
Oc1c(CNc2ccccc2)cc(COCc2ccccc2)c2cccnc12	inactive
O=S1(=O)N=C(Oc2ccccc2-c2ccccc2)c2ccccc21	inactive
O=C(CNC(=O)c1ccc2ccccc2c1)OC(C(=O)Nc1cc(C(F)(F)F)ccc1Cl)c1ccccc1 (stereo not given)	inactive
Cc1csc(CNc2ncnc3ccc(-c4ccccc4Cl)cc23)c1	inactive
Cc1ccnc(NC(=S)Nc2cccc([S+](=O)([O-])Nc3ccccc3F)c2)c1	inactive
S=C(NCCCc1cnc[nH]1)NCCCN(Cc1ccc(Cl)c(Cl)c1)c1ccccn1	inactive
N#CN1CCC(NS(=O)(=O)c2ccc(F)cc2)C1 (stereo not given)	inactive
O=S(=O)(c1cccc(Br)c1)N1CCN(S(=O)(=O)c2ccc3c(c2)OCCO3)CC1	inactive

Structure (SMILES)	Potency
COc1cc(F)c(S(=O)(=O)N2CCCN(S(=O)(=O)c3ccc(NC(C)=O)cc3)CC2)c(F)c1	inactive
O=C(CSc1nnc(-c2cccc(S(=O)(=O)N3CCCC3)c2)n1-c1ccccc1)Nc1ccc(F)cc1	inactive
COc1ccc(C2Nc3ccccc3C(=O)N2Cc2ccccc2)cc1COc1ccc(C(N)=O)cc1 (stereo not given)	inactive
COc1ccccc1C1=Nn2c(nnc2-c2ccccc2O)SC1	inactive
COc1cccc(C2c3c(ncn(-c4ccccc4Cl)c3=N)Oc3ccc4ccccc4c32)c1 (stereo not given)	inactive
NC(=O)C1CCN(c2nc(-c3ccc(Cl)cc3)cs2)CC1	inactive
Cc1cnc(-c2ccccc2C(C)C)nc1NCC1CCN(C2COC2)CC1	inactive
O=C(CSc1nnc(-c2cccc(S(=O)(=O)N3CCCC3)c2)n1-c1ccccc1)Nc1ccccc1	inactive
Cc1ccc(NC(=O)CSc2nnc(-c3cccc([S+](=O)([O-])N4CCCC4)c3)n2-c2ccccc2)cc1	inactive
Cc1ccc(OCCn2c(CCNC(=O)c3cccc(NC(=O)OC(C)(C)C)c3)nc3ccccc32)cc1	inactive
Cc1ccc(-c2nc(NCC(=O)Nc3cccc(C(=O)O)c3)c3ccccc3n2)cc1	inactive
COc1ccc(OCc2nnc3n2N=C(c2ccccc2)CS3)cc1	inactive
COc1cccc(NC(=S)N2CCN(c3ccc4ccccc4n3)CC2)n1	inactive
COc1ccc(C2=Nn3c(nnc3-c3cccc(OC)c3OC)SC2)c(OC)c1	inactive
CCCCN(C)C(=O)Cn1nc(-c2ccc(Cl)cc2)ccc1=O	inactive
Nc1ccc(S(=O)(=O)N2CCN(S(=O)(=O)c3c(F)cccc3F)CC2)cc1	inactive
COc1ccc(CN(Cc2ccccc2)C(=O)c2ccccc2O)cc1COc1ccc(NC(C)=O)cc1	inactive
COc1ccc(C2Nc3ccc(Cl)cc3C(=O)N2Cc2ccccc2)cc1COc1ccc(NC(C)=O)cc1 (stereo not given)	inactive
CCOC(=O)C1CCN(C(=O)C2(NC(=O)Nc3ccc(F)cc3F)CCCCC2)CC1	inactive
O=C1c2ccccc2C(=O)N1c1cccnc1	inactive
